Results published in PubChem BioAssay (Tox21).
Inconclusive results are not listed. Active and inactive are the calls of the source. Unless noted, calls come from the whole dose curve; as a rule, active = well fitted curve in the direction sought with a large enough effect in the repeat runs; inconclusive = weak or mixed curves; inactive = no such curve, though single readings can be large; an effect the other way counts as inactive or inconclusive.

How the values were obtained:
[1] = molecular target: Retinoic acid receptor RXR-alpha (Homo sapiens) (UniProt P19793); assay: qHTS assay to identify small molecule agonists of the RXR signaling pathway (AID 1159527; calls by dose curve; note: nearly all actives have a fitted effect of over 35% in size)
In short: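 16 hr incubation of compound-treated RXR-alpha-UAS-bla HEK 293T cells (2% charcoal-stripped FBS, 37 C) preceded a 2 hr room-temperature LiveBLAzer FRET substrate step and blue/green fluorescence measurement.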

[2] = qHTS assay to identify small molecule agonists of the RXR signaling pathway - cell viability counter screen (AID 1159529);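 note: HEK 293T cells carrying an RXR-alpha UAS beta-lactamase reporter; series mostly up to about 77 µM; nearly all actives have a fitted effect of over 50% in size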
In short: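 In this parallel viability measure, GeneBLAzer RXR-alpha HEK 293T cells (2% charcoal-stripped FBS) were given a 5 hr preincubation, treated with compounds 16 hr at 37 C, and read by CellTiter-Glo luminescence.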

[3] = qHTS assay to identify small molecule antagonists of the retinoid acid receptor (RAR) signaling pathway - cell viability counter screen (AID 1159551); note: nearly all actives have a fitted effect of over 35% in size
In short: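 Viability of C3RL4 cells is quantified from ATP by luminescence after 6 h treatment at 37 C with compounds and 1 uM retinol.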

[4] = qHTS assay to identify small molecule antagonists of the retinoic acid receptor (RAR) signaling pathway (AID 1159552; note: nearly all actives have a fitted effect of over 50% in size)
In short: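 C3RL4 RARE-luc cells, overnight plating; retinol 1 uM final added right after compound; 6 hr 37 C; luciferase read at 30 min RT.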

[5] = qHTS assay to identify small molecule agonists of the retinoic acid receptor (RAR) signaling pathway (AID 1159553)
In short: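 Compounds dissolved in DMSO were pinned onto C3RL4 cells seeded the previous day, and plates were held 6 hr at 37 C. RARE-driven luciferase output was then read by luminescence.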

[6] = qHTS assay to identify small molecule agonists of the constitutive androstane receptor (CAR) signaling pathway - cell viability counter screen (AID 1224836); note: series mostly up to about 92 µM; nearly all actives have a fitted effect of over 45% in size
In short: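 Using CellTiter-Fluor, viability of HepG2 cells harbouring hCAR and CYP2B6-2.2kb was measured following 23 h incubation with a 15-concentration compound series plus PK11195 (0.75 uM final).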

[7] = qHTS assay to identify small molecule antagonists of the constitutive androstane receptor (CAR) signaling pathway - cell viability counter screen (AID 1224837); note: series mostly up to about 92 µM; nearly all actives have a fitted effect of over 45% in size
In short: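 In quantitative HTS format, compounds at 15 concentrations were applied to HepG2 cells double-transfected with hCAR and CYP2B6-2.2kb under 50 nM CITCO stimulation; live-cell protease activity was read after 23 hr via CellTiter-Fluor.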

[8] = qHTS assay to identify small molecule antagonists of the estrogen related receptor signaling pathway with the pleiotropic PPARgamma coactivator (PGC) from Tox21 10K library - cell viability counter screen (AID 1224840; active = well fitted cell-killing curve with a large enough effect in the repeat runs, not every such curve was filed as active; note: nearly all actives have a fitted effect of over 40% in size)
In short: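 Viability counter screen, PGC/ERR cells: 17.5 h compound exposure at 37 C, CellTiter-Fluor fluorescence endpoint.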

[9] = qHTS assay to identify small molecule antagonists of the estrogen related receptor (ERR) signaling pathway from Tox21 library - cell viability counter screen (AID 1224834); note: nearly all actives have a fitted effect of over 30% in size
In short: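 In this quantitative HTS format, ERR cells receive compounds in DMSO and are incubated for 17.5 h at 37 C. Live-cell protease activity is then detected with CellTiter-Fluor.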

[10] = molecular target: Luciferin 4-monooxygenase (Photinus pyralis) (UniProt P08659); assay: qHTS assay to identify small molecule inhibitors of firefly luciferase (AID 1224835); note: series mostly up to about 120 µM; nearly all actives have a fitted effect of over 25% in size
In short: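 Biochemical qHTS: compounds run as interplate titrations against purified firefly enzyme, with D-luciferin and ATP each at its KM concentration. Light output recorded by CCD imaging.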

[11] = qHTS assay to identify small molecule agonists of the estrogen related receptor signaling pathway with the pleiotropic PPARgamma coactivator (PGC) from Tox21 10K library (AID 1224842); note: nearly all actives have a fitted effect of over 15% in size
In short: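 PGC/ERR reporter cell line, 2,000 cells per well, incubated 6 h at 37 C before 23 nL compound in DMSO was added. After 18 h at 37 C, One-Glo luminescence read following 30 min at room temperature.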

[12] = qHTS assay to identify small molecule antagonists of the estrogen related receptor (ERR) signaling pathway - cell viability counter screen (AID 1224818); note: series mostly up to about 46 µM
In short: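 Cytotoxicity check run alongside the ERR antagonist screen: cells exposed to test compounds 17.5 h at 37 C, viability taken as CellTiter-Fluor fluorescence intensity.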

[13] = qHTS assay to identify small molecule antagonists of the estrogen related receptor (ERR) signaling pathway (AID 1224819; note: series mostly up to about 46 µM; nearly all actives have a fitted effect of over 50% in size)
In short: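 ERR reporter cells were plated at 2,000 cells/well and left 6 h at 37 C/5% CO2 before pin-tool transfer of compounds in DMSO. After 18 h at 37 C, One-Glo was added and luminescence was read 30 min later at room temperature.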

[14] = qHTS assay to identify small molecule agonists of the estrogen related receptor (ERR) signaling pathway (AID 1224820)
In short: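 After 6 h plating (2,000 cells/well) and 18 h compound treatment at 37 C, ERR cells were lysed with One-Glo and luminescence read after 30 min at room temperature.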

[15] = tested on: estrogen-related receptor alpha (ERRalpha) with PGC-1alpha coactivator, human; assay: qHTS assay to identify small molecule antagonists of the estrogen related receptor signaling pathway with the pleiotropic PPARgamma coactivator (PGC) (AID 1224821; calls by dose curve;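 note: series mostly up to about 46 µM; lower luminescence signal means antagonism of PGC/ERR signalling; nearly all actives have a fitted effect of over 50% in size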)
In short: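 Luminescence from One-Glo luciferase reagent (30 min, room temperature) measured after 18 h compound treatment at 37 °C. Cells carry the PGC/ERR reporter and were seeded 6 h prior to dosing.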

[16] = qHTS assay to identify small molecule antagonists of the estrogen related receptor signaling pathway with the pleiotropic PPARgamma coactivator (PGC) cell viability counter screen (AID 1224822; note: series mostly up to about 46 µM)
In short: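 Viable cell signal (CellTiter-Fluor, 30 min, 37 C/5% CO2) was measured in PGC/ERR cells after a 17.5 h compound incubation.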

[17] = qHTS assay to identify small molecule agonists of the estrogen related receptor signaling pathway with the pleiotropic PPARgamma coactivator (PGC) (AID 1224823)
In short: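 Luminescence from One-Glo reagent (30 min, room temperature) was read after 18 h compound treatment at 37 C of PGC/ERR cells plated 6 h beforehand; compounds delivered in DMSO by pin tool.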

[18] = molecular target: Nuclear receptor subfamily 1 group I member 3 (Homo sapiens) (UniProt Q14994); assay: qHTS assay to identify small molecule antagonists of the constitutive androstane receptor (CAR) signaling pathway (AID 1224838); note: nearly all actives have a fitted effect of over 40% in size
In short: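 CITCO-stimulated (50 nM final) HepG2 cells stably transfected with hCAR and CYP2B6-2.2kb luciferase were exposed to compounds at 15 concentrations for 24 h at 37 C/5% CO2. A luciferase reagent was added and luminescence recorded after 30 min.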

[19] = molecular target: Nuclear receptor subfamily 1 group I member 3 (Homo sapiens) (UniProt Q14994); assay: qHTS assay to identify small molecule agonists of the constitutive androstane receptor (CAR) signaling pathway (AID 1224839);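 note: HepG2 cells stably carrying human CAR and a CYP2B6 luciferase reporter; series mostly up to about 92 µM; nearly all actives have a fitted effect of over 15% in size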
In short: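 Double-stable HepG2 cells (hCAR, CYP2B6-2.2kb) seeded 4 h before compound addition. Exposure 24 h with 0.75 uM PK11195 final. Luciferase detected by ONE-Glo.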

[20] = qHTS assay to identify small molecule antagonists of the estrogen related receptor signaling pathway with the pleiotropic PPARgamma coactivator (PGC) from Tox21 10K library (AID 1224841; call rule not given here)
In short: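 In the PGC/ERR line, DMSO solutions of test chemicals are pin-delivered to 2,000 cells/well six hours after dispensing. Following eighteen hours' incubation, One-Glo reagent is added and luminescence recorded.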
% is set by controls: 0 for no effect and ±100 for the full control effect.

Chain of Nuclear receptor subfamily 1 group I member 3 (Homo sapiens) (Q14994 whole entry, looked up): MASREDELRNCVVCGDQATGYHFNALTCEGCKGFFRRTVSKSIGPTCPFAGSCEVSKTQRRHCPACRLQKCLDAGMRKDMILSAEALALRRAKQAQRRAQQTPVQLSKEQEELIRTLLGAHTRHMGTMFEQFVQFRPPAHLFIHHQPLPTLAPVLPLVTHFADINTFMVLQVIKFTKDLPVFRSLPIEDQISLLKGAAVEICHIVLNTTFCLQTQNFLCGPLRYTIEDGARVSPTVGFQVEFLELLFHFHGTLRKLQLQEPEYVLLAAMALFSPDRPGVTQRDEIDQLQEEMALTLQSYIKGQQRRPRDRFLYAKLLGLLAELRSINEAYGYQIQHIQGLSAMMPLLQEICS
Chain of Retinoic acid receptor RXR-alpha (Homo sapiens) (P19793 whole entry, looked up): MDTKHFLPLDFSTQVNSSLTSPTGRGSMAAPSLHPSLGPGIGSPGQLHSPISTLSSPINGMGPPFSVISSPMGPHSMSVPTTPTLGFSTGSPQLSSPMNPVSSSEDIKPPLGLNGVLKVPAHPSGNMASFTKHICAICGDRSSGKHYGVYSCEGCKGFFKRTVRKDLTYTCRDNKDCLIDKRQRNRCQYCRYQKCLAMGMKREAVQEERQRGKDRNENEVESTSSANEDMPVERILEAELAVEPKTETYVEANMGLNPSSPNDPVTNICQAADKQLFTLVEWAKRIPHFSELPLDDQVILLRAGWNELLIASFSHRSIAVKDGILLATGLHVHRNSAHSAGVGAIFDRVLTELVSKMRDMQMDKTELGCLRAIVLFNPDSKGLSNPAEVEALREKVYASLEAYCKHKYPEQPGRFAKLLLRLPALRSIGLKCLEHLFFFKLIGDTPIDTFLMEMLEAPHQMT
Chain of Luciferin 4-monooxygenase (Photinus pyralis) (P08659 whole entry, looked up): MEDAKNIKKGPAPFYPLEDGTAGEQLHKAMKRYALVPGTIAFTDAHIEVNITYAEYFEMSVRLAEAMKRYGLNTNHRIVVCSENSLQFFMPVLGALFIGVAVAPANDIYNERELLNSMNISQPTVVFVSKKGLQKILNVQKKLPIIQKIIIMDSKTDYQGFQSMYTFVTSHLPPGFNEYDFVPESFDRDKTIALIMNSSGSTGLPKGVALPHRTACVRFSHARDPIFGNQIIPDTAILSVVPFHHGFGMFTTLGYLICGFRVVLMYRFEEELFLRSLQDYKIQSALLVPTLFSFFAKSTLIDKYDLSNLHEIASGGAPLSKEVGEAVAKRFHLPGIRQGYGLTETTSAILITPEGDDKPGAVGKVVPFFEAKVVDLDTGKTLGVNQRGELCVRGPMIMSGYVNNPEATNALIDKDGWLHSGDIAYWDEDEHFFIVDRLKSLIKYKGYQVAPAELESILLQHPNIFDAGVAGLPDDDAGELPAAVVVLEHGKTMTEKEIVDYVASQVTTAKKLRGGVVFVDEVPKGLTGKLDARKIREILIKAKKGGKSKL

NCCN1CCOCC1
inactive: Potency [1] | outcome [2] | outcome [3] | outcome [4] | Potency [5] | Potency [6] | Potency [7] | outcome [8]

CC(C)OC(=O)CCCCC(=O)OC(C)C
inactive: Potency [1] | outcome [2] | outcome [3] | outcome [4] | Potency [9] | Potency [10] | Potency [6] | Potency [7]

CCO[Si](CCCS)(OCC)OCC
inactive: Potency [1] | outcome [2] | outcome [3] | outcome [4] | Potency [9] | Potency [10] | Potency [6] | outcome [8] | outcome [11]

Cc1cccc(C)c1OCC(C)N (centres undefined)
inactive: Potency [1] | outcome [2] | outcome [3] | outcome [12] | outcome [13] | outcome [14] | outcome [15] | outcome [16] | outcome [17] | Potency [9] | Potency [10] | Potency [6] | Potency [7] | outcome [18] | Potency [19] | outcome [8] | Potency [20] | outcome [11]

CC(N)C(=O)OC(C)(C)Cc1ccc(Cl)cc1 (centres undefined)
inactive: Potency [1] | outcome [2] | outcome [3] | Potency [5] | Potency [10] | Potency [6] | outcome [18] | Potency [19]

CC(=C(CCOC(=O)C(C)C)SSC(CCOC(=O)C(C)C)=C(C)N(C=O)Cc1cnc(C)nc1N)N(C=O)Cc1cnc(C)nc1N
inactive: Potency [1] | outcome [2] | outcome [3] | Potency [5] | Potency [9] | Potency [10] | Potency [6] | Potency [7] | outcome [18] | Potency [19] | outcome [8] | Potency [20]

O=Cc1ccc(Cl)c(Cl)c1
inactive: Potency [1] | outcome [2] | outcome [3] | Potency [5] | Potency [9] | Potency [10] | Potency [6] | Potency [7] | outcome [8]

CCCCCCCCCCl
inactive: Potency [1] | outcome [2] | outcome [3] | Potency [5] | Potency [9] | Potency [6] | Potency [7] | outcome [8] | Potency [20] | outcome [11]

O=S(O)(O)=S
inactive: activation [1] 4.57% [at 6.98 µM] | activity change, negative = cytotoxicity [2] 0.418% [at 6.97 µM] | activity change, negative = cytotoxicity [3] 0.445% [at 8.39 µM] | activation [5] -0.738% [at 8.36 µM] | viability change, negative = cytotoxic [9] 0.32% [at 8.39 µM] | activity change, negative = inhibition [10] 1.12% [at 10.5 µM] | viability change, negative = cytotoxic [6] 1.44% [at 8.39 µM] | activity change, negative = cytotoxicity [7] 0.559% [at 8.39 µM] | activity, negative = inhibition [18] -2.22% [at 8.39 µM] | viability change, negative = cytotoxic [8] 0.0211% [at 8.39 µM] | activation [11] -0.09% [at 8.39 µM]

Cc1ccccc1C(=O)Nc1ccc(C(=O)N2CCCC(N(C)C)c3ccccc32)cc1 (centres undefined)
inactive: Potency [1] | outcome [2] | outcome [3] | Potency [5] | Potency [10] | Potency [6] | Potency [7] | outcome [8]

CCOc1cc([N+](=O)[O-])c(OCC)cc1N1CCOCC1
inactive: Potency [1] | outcome [2] | outcome [3] | Potency [5] | Potency [10] | Potency [6] | Potency [7] | outcome [8]
